# Records with an inconclusive call do not appear. Where a call stands in place of a potency, no number is given. Unmarked numbers belong to inactive results. Calls of active or inactive are those of the source. Calls come from the whole dose curve; as a rule, active = well fitted curve in the direction sought with a large enough effect; inconclusive = small, poorly fitted or top-dose-only effect, or another doubt; inactive = no such curve, though single readings can be large; an effect the other way counts as inactive or inconclusive.
# Tests used:
# [1] = P-glycoprotein substrates identified in KB-3-1 adenocarcinoma cell line, qHTS therapeutic library screen (AID 1346986); note: nearly all actives have a fitted effect of over 60% in size
# How it was run: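 Resistance attributable to P-gp was assessed by comparing AC50 in KB-8-5-11 with parental KB-3-1 and by tariquidar reversal. Cells were exposed 72 h and viability read by CellTiter-Glo.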
# [2] = P-glycoprotein substrates identified in KB-8-5-11 adenocarcinoma cell line, qHTS therapeutic library screen (AID 1346987); note: nearly all actives have a fitted effect of over 65% in size; for activity change, negative = cytotoxicity: series mostly up to about 44 µM
# How it was run: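 Steps: plate 500 KB-8-5-11 cells/well in DMEM + 10% FCS (colchicine removed); pin compounds in dose-response; incubate 72 h, 37 degree C, 5% CO2; add CellTiter-Glo, 5 min; read luminescence.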
smiles,measurement,setting,value
COC(=O)C1=COC(O[C@@H]2O[C@H](CO)[C@@H](O)[C@H](O)[C@H]2O)/C(=C\COC(=O)c2ccc(OC3OC(CO)C(O)C(O)C3O)c(OC)c2)C1CC(=O)OCCc1ccc(O)cc1 (some centres not stated),outcome,[1],inactive [at 9.29 µM]
same,outcome,[2],inactive [at 9.29 µM]
CC(/C=C/C1(O)C2(C)COC1(C)CC(=O)C2)O[C@@H]1O[C@H](CO)[C@@H](O)[C@H](O)[C@H]1O (some centres not stated),Potency,[1],inactive
same,Potency,[2],inactive
CC12CCC3c4ccc(O)cc4CCC3C1CCC2OC1OC(C(=O)O)C(O)C(O)C1O (configuration not stated),Potency,[1],inactive
same,Potency,[2],inactive
CC(=O)O[C@@]1(C)C[C@@H](O)[C@]2(O)C=CO[C@@H](O[C@@H]3O[C@H](CO)[C@@H](O)[C@H](O)[C@H]3O)[C@@H]21,Potency,[1],inactive
same,Potency,[2],inactive
O=C1N(CC2CCCCN2)CCN1c1ccccc1 (configuration not stated),Potency,[1],inactive
same,Potency,[2],inactive
C[C@@H]1O[C@@H](O[C@H]2[C@H](OC(=O)[C@]34CCC(C)(C)C[C@H]3C3=CCC5[C@@]6(C)C[C@H](O)[C@H](O[C@@H]7O[C@H](CO[C@@H]8OC[C@H](O)[C@H](O)[C@H]8O)[C@@H](O)[C@H](O)[C@H]7O)C(C)(C)C6CC[C@@]5(C)[C@]3(C)C[C@H]4O)OC[C@@H](O)[C@@H]2O)[C@H](O)[C@H](O[C@@H]2OC[C@](O)(CO)[C@H]2O)[C@H]1O[C@@H]1OC[C@H](O)[C@H](O[C@@H]2OC[C@@H](O)[C@H](O)[C@H]2O)[C@H]1O (some centres not stated),outcome,[1],inactive [at 9.29 µM]
same,"activity change, negative = cytotoxicity",[2],7.52% [at 9.29 µM]
CCC(=O)NS(=O)(=O)c1ccc(-c2c(-c3ccccc3)noc2C)cc1,Potency,[1],inactive
same,Potency,[2],inactive
CC(C)(O)C1CC=C(C(=O)OCC2OC(Oc3c(O)cc(C(=O)O)cc3O)C(O)C(O)C2O)CC1 (configuration not stated),Potency,[1],inactive
same,Potency,[2],inactive
Cc1ccc(Sc2cncc3sc(C(N)=O)cc23)cc1,Potency,[1],inactive
same,Potency,[2],inactive
OC[C@H]1O[C@@H](Oc2ccc3c(c2)OC[C@H]2c4cc5c(cc4O[C@@H]32)OCO5)[C@H](O)[C@@H](O)[C@@H]1O,Potency,[1],inactive
same,Potency,[2],inactive
CC(=O)NCCCCn1c2c(c3ccccc31)C(=O)NCC2,Potency,[1],inactive
same,Potency,[2],inactive
OC[C@H]1O[C@@H](Oc2cc(O)cc(/C=C/c3ccc(O)cc3)c2)[C@H](O)[C@@H](O)[C@@H]1O,Potency,[1],inactive
same,Potency,[2],inactive
Cc1ncc([N+](=O)[O-])n1CC(O)CN1CCOCC1 (configuration not stated),Potency,[1],inactive
same,Potency,[2],inactive
O=C(O)[C@H]1CCCC[C@H]1C(=O)N1CCc2ccccc2[C@H]1CN1C(=O)c2ccccc2C1=O,Potency,[1],inactive
same,Potency,[2],inactive
O=C(O[C@H]1[C@@H]2C[C@@H]3OC[C@@](O)([C@H]2[C@H](O[C@@H]2O[C@H](CO)[C@@H](O)[C@H](O)[C@H]2O)O3)[C@@H]1O)c1ccccc1,Potency,[1],inactive
same,Potency,[2],inactive
O=C(NCc1ccc(OC(F)(F)F)cc1)C1c2ccccc2C(=O)N1C1CCOCC1 (configuration not stated),Potency,[1],inactive
same,Potency,[2],inactive
Cc1cc(O)cc(Oc2cc(C)c(C(=O)O)c(O)c2)c1,Potency,[1],inactive
same,Potency,[2],inactive
CC(=O)NC(C(=O)OC1CCC(C)(C)C2CC=C3C(=O)OCC3(O)C12C)C(C)C (configuration not stated),Potency,[1],inactive
same,Potency,[2],inactive
CC(=O)O[C@@H]1C[C@]2(C)[C@@]3(CCC4[C@@]5(C)CC[C@H](O[C@@H]6O[C@H](C(=O)O)[C@@H](O)[C@H](O[C@@H]7O[C@H](CO)[C@H](O)[C@H](O)[C@H]7O[C@@H]7O[C@@H](C)[C@H](O)[C@@H](O)[C@H]7O[C@@H]7OC[C@](O)(CO)[C@H]7O)[C@H]6O[C@@H]6O[C@H](CO)[C@H](O)[C@H](O)[C@H]6O)C(C)(C)C5CC[C@]42C)O[C@@H](O)[C@]12C3CC(C)(C)[C@@H](OC(=O)/C=C/c1ccc(O)c(O)c1)[C@@H]2OC(=O)/C=C/c1ccccc1 (some centres not stated),outcome,[1],inactive [at 9.29 µM]
same,outcome,[2],inactive [at 9.29 µM]
C=C1CC[C@H]2[C@@H](/C=C(\C)C(=O)[C@@]3(OC(C)=O)C[C@H](C)[C@H](OC(C)=O)[C@@H]3[C@H]1OC(C)=O)C2(C)C,Potency,[1],inactive
same,Potency,[2],inactive
C/C(=C\CCC(C(=O)O)C1CCC2(C)C3=C(CCC12C)C1(C)CCC(=O)C(C)(C)C1CC3)C(=O)O (configuration not stated),Potency,[1],inactive
same,Potency,[2],inactive
